Calls of active or inactive are those of the source.
How the values were obtained:
[1] = test system: PRMT1 (protein arginine N-methyltransferase 1); assay: PRMT1 binders on small-molecule microarrays, primary screen, biochemical, small-molecule microarray, 635 nm fluorescence (AID 1088); settings: small-molecule microarray binding, higher = more signal;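 also: binding of Prmt1 protein to compounds spotted on small-molecule microarray slides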
[2] = yeast growth modulation, basal conditions, primary screen, YJM789 clinical isolate, OD600, 24 h (AID 1089);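 also: growth of clinical yeast isolate S. cerevisiae YJM 789 seeded 1000 cells per well; test concentration not given here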; settings: S. cerevisiae YJM789 growth, higher = more signal, called active from +8 up or from −8 down
[3] = fission yeast growth modulation, primary screen, strain 972, OD600, 24 h, no modulator (AID 1090);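 also: basal condition with compound alone and no growth modifier present; test concentration not given here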; settings: S. pombe 972 growth, higher = more signal, called active from +8 up or from −8 down
[4] = S. cerevisiae growth modulation with rapamycin, primary screen, strain BY4716, OD600, 96 h (AID 1091); settings: higher = more signal, called active from +8 up or from −8 down; also: test concentration not given here
[5] = target: Torsin-1A-interacting protein 2 (Homo sapiens) (UniProt Q8NFQ8); assay: LULL1 binders on small-molecule microarray, primary screen, cell lysate, human LULL1 lysate, 635/667 nm fluorescence (AID 1092); settings: hLULL1 lysate binding, 635 nm fluorescence, higher = more signal;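 also: probe is lysate of COS7 cells overexpressing human LULL1; score merges per-feature 667 nm fluorescence with signal-to-noise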
[6] = E. coli growth modulation, two-sided OD650, primary screen, E. coli filamentation project, strain DRC41, 24 h (AID 1093); settings: OD650, 24 h, higher = more signal, called active from +8 up or from −8 down;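 also: MC1000 strain lacking acrAB efflux and sulA so SOS filamentation is blocked; test concentration not given here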
[7] = small-molecule microarray binders of probe aLefty2, primary screen, biochemical, biotinylated probe, 635/667 nm fluorescence (AID 1094); settings: higher = more signal;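 also: score merges spot fluorescence near 667 nm with spot signal-to-noise ratio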
[8] = test system: Noggin (protein binding on small-molecule microarray); assay: Noggin binders on small-molecule microarray, primary screen, biochemical, 635/667 nm fluorescence (AID 1095); settings: 635 nm fluorescence, higher = more signal;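 also: score merges 667 nm feature fluorescence with signal to noise over triplicate slides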
[9] = target: Neurogenic locus notch homolog protein 3 (Homo sapiens) (UniProt Q9UM47); assay: NOTCH3 binders on small-molecule microarray, primary screen, biochemical, 635/667 nm fluorescence (AID 1096); settings: NOTCH3 binding, 635 nm fluorescence, higher = more signal
[10] = small-molecule microarray binders of probe aEGFR, primary screen, biochemical, biotinylated probe, 635/667 nm fluorescence (AID 1097); settings: higher = more signal;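 also: probe is a biotinylated anti-EGFR antibody binding compounds printed on slides; score combines fluorescence near 667 nm and signal to noise of each spot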
[11] = test system: Plasmodium falciparum Sir2 (PF13_0152, Sir2A); assay: pfSir2 binders on small-molecule microarrays, primary screen, biochemical, small-molecule microarray, 635 nm fluorescence (AID 1098); settings: small-molecule microarray binding, fluorescence 635 nm; higher = more signal;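 also: score merges spot fluorescence intensity with its signal-to-noise ratio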
[12] = small-molecule microarray binders of probe aDKK1, primary screen, biochemical, biotinylated probe, 635/667 nm fluorescence (AID 1099); settings: higher = more signal;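 also: score merges 667nm spot fluorescence with signal to noise across triplicate slides; reference of the scale not given here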
[13] = small-molecule microarray binders of probe aCHRDL2, primary screen, biochemical, biotinylated probe, 635/667 nm fluorescence (AID 1100); settings: higher = more signal
[14] = splicing luciferase reporter signal modulators, primary screen, spliceosome inhibition project, cell-based, HEK293, splice +/- reporter (AID 1101); settings: luminescence, 24 h, higher = more signal, called active from +8 up or from −8 down;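 also: HEK293 cells carrying a splicing-competent luciferase reporter gene; test concentration not given here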
[15] = target: Fibroblast growth factor 10 (Homo sapiens) (UniProt O15520); assay: FGF10 binders on small-molecule microarrays, primary screen, biochemical, small-molecule microarray, 635 nm fluorescence (AID 1102); settings: FGF10 binding, fluorescence 635 nm, higher = more signal
[16] = test system: glycogen synthase kinase-3 (GSK3A per assay name; protocol says GSK3B); assay: GSK3 binders on small-molecule microarrays, primary screen, biochemical, small-molecule microarray, 635 nm fluorescence, GSK3A (AID 1103); settings: small-molecule microarray binding, fluorescence 635 nm; higher = more signal; also: the record names both GSK3A and GSK3B
[17] = target: Epidermal growth factor receptor (Homo sapiens) (UniProt P00533); assay: EGFR binders on small-molecule microarrays, primary screen, biochemical, small-molecule microarray, 635 nm fluorescence (AID 1104); settings: EGFR binding, higher = more signal;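 also: score merges 667 nm emission intensity with spot signal to noise over triplicate slides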
[18] = target: Follistatin-related protein 3 (Homo sapiens) (UniProt O95633); assay: FSTL3 binders on small-molecule microarrays, primary screen, biochemical, small-molecule microarray, 635 nm fluorescence (AID 1105); settings: FSTL3 binding, higher = more signal;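 also: score merges emission near 667 nm and signal to noise per printed spot across three slides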
[19] = target: Dickkopf-related protein 1 (Homo sapiens) (UniProt O94907); assay: DKK1 binders on small-molecule microarrays, primary screen, biochemical, small-molecule microarray, 635 nm fluorescence scan (AID 1106); settings: DKK1 binding, higher = more signal;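 also: score merges emission near 667 nm with signal to noise over three replicate slides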
[20] = test system: Inhibin beta A chain (activin A); assay: INHBA (activin A) binders on microarrays, primary screen, biochemical, small-molecule microarray, 635 nm fluorescence scan (AID 1107); settings: small-molecule microarray binding, higher = more signal;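 also: mouse activin A protein probed at 4.33 µg/mL on printed slides; score merges bound-protein fluorescence near 667 nm with spot signal-to-noise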

Chain of Neurogenic locus notch homolog protein 3 (Homo sapiens) (Q9UM47 whole entry, looked up): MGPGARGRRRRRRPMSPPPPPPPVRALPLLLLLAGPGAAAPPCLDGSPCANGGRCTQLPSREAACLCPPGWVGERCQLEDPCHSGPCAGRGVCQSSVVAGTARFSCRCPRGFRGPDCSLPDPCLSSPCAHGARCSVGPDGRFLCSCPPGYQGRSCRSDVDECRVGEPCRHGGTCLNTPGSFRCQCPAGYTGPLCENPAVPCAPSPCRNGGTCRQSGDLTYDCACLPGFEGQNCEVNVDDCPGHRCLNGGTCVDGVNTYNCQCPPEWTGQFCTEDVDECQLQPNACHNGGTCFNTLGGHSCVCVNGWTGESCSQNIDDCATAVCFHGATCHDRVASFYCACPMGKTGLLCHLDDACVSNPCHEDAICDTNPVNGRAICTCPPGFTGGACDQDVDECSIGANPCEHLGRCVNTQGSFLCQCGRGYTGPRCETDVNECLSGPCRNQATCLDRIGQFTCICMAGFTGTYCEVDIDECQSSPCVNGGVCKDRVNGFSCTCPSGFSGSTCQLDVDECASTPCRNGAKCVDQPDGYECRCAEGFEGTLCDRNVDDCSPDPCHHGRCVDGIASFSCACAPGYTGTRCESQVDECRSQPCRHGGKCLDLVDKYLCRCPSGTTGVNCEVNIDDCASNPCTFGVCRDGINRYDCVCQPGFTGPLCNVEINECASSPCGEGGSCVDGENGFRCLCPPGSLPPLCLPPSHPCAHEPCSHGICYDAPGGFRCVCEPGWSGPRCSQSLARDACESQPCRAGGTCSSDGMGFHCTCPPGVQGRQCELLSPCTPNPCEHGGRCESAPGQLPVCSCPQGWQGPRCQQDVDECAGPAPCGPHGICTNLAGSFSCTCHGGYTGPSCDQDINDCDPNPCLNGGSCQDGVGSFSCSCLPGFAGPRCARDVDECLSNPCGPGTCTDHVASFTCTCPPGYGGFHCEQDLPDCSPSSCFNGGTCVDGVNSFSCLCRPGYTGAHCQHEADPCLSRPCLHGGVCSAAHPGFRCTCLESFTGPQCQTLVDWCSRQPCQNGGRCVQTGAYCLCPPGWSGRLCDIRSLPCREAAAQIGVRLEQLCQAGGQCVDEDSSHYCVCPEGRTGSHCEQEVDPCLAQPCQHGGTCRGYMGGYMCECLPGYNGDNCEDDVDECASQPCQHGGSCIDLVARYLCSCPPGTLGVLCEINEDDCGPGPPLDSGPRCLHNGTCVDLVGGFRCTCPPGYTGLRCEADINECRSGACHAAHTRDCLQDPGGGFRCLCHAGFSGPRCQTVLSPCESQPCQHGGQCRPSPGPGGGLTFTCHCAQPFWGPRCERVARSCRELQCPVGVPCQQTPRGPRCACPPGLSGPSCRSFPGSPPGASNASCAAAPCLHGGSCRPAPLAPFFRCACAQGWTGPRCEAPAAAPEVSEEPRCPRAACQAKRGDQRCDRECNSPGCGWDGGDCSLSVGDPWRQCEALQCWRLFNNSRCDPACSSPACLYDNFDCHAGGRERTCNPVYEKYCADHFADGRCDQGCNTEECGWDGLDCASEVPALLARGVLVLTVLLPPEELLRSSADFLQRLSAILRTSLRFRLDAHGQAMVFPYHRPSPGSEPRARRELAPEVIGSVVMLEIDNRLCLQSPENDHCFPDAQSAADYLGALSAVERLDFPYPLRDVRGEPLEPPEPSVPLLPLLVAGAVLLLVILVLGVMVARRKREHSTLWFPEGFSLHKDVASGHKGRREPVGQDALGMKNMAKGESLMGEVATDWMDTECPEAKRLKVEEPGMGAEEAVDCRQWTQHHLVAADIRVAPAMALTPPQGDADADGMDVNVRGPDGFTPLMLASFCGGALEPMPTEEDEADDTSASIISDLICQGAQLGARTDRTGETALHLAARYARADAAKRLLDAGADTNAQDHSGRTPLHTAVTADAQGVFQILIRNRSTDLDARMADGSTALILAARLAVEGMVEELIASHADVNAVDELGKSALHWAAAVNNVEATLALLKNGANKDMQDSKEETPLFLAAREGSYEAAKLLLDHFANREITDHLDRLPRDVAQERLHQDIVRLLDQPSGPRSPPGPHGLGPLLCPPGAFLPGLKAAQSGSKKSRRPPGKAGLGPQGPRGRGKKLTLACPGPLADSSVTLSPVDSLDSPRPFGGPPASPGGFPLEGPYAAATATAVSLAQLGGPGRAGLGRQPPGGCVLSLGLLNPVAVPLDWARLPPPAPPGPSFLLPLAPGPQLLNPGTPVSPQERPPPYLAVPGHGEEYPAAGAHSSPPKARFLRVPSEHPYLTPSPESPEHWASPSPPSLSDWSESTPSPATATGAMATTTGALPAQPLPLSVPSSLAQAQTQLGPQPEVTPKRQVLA
Chain of Dickkopf-related protein 1 (Homo sapiens) (O94907 whole entry, looked up): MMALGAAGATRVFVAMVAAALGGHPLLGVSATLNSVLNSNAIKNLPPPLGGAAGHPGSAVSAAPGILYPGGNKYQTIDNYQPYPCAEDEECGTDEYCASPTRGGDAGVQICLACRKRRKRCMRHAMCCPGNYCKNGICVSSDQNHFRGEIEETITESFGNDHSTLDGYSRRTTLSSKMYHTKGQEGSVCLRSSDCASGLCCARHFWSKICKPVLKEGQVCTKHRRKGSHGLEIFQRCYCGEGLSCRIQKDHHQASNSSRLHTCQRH
Chain of Torsin-1A-interacting protein 2 (Homo sapiens) (Q8NFQ8 whole entry, looked up): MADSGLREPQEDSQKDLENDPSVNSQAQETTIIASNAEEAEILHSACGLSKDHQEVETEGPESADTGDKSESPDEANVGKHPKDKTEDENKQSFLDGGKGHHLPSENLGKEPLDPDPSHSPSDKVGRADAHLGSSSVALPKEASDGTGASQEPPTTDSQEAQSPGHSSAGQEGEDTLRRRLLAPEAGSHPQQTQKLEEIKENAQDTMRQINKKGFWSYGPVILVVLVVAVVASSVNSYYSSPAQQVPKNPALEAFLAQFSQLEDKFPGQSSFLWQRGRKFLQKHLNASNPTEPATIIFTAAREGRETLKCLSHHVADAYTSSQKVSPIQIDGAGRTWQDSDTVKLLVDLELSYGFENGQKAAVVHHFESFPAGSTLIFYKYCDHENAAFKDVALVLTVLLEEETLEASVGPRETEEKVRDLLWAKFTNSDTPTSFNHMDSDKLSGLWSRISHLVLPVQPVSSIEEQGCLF
Chain of Fibroblast growth factor 10 (Homo sapiens) (O15520 whole entry, looked up): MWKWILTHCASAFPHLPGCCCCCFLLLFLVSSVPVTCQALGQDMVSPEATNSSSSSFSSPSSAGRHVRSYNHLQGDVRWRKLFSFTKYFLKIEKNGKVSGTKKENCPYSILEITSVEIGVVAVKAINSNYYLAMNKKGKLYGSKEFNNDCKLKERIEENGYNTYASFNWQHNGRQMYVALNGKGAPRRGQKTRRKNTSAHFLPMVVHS
Chain of Epidermal growth factor receptor (Homo sapiens) (P00533 whole entry, looked up): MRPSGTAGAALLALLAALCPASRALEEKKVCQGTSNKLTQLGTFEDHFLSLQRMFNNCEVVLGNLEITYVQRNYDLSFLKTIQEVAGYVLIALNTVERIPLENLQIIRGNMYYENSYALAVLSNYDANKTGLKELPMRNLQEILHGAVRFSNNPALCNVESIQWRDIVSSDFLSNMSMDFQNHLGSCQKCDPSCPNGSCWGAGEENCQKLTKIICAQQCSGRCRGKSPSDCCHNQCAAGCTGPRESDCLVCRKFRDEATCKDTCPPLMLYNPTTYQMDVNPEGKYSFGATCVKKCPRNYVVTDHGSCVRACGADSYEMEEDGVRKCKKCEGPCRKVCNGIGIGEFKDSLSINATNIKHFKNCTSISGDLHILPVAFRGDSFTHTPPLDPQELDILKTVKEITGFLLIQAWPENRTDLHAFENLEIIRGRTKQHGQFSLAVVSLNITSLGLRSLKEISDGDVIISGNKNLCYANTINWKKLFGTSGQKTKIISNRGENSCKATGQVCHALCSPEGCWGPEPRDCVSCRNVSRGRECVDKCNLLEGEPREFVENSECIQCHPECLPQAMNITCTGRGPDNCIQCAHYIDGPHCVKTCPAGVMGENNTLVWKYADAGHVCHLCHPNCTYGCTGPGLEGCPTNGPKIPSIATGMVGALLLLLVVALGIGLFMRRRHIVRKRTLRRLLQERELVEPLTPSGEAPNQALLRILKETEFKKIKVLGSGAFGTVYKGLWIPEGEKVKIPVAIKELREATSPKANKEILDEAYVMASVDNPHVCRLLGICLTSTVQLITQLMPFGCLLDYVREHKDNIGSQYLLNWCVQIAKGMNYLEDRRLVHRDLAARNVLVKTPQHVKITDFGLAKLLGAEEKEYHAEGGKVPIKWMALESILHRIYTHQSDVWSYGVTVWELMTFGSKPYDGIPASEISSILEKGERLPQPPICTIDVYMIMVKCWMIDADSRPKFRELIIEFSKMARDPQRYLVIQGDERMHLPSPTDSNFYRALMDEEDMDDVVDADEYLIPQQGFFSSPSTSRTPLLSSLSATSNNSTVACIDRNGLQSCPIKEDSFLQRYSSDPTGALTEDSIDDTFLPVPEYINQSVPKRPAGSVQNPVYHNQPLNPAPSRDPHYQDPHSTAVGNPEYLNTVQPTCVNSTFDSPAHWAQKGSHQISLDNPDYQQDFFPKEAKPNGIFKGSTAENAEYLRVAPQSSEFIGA
Chain of Follistatin-related protein 3 (Homo sapiens) (O95633 whole entry, looked up): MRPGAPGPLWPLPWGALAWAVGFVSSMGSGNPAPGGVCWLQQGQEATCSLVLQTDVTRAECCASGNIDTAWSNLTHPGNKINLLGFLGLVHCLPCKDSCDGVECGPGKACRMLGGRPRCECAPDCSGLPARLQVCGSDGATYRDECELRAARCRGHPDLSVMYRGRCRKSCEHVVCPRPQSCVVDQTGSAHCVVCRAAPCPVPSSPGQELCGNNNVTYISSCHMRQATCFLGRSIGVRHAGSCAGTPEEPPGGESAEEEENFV

Row | SMILES | composite z-score [1] | z-score [2] | z-score [3] | z-score [4] | composite z-score [5] | z-score [6] | composite z-score [7] | composite z-score [8] | composite z-score [9] | composite z-score [10] | composite z-score [11] | composite z-score [12] | composite z-score [13] | z-score [14] | composite z-score [15] | composite z-score [16] | composite z-score [17] | composite z-score [18] | composite z-score [19] | composite z-score [20]
1 | O=C1OCCC/C=C\[C@H]2OC34C=CCN(Cc5ccccc5)C(=O)[C@H]3N(CCCCCCO)C(=O)[C@@H]4C12 (stereo not given in full) | -0.197 | 0.464 (inactive) | -0.431 (inactive) | 0.0977 (inactive) | 2.24 | 0.991 (inactive) | 0.0359 | -2.14 | -0.927 | -0.237 | -0.0862 | 0.227 | 0.932 | -0.286 (inactive) | -0.942 | -0.457 | -1.69 | -1.27 | -1.69 | -0.546
2 | CC(=O)NCCCC[C@@H]1NC(=O)[C@@H]2C[C@H](C(=O)NCCCCCCNC(=O)CS)[C@H](c3cccc(OCCO)c3)N2C1=O | 1.55 | -0.531 (inactive) | -0.507 (inactive) | -0.0963 (inactive) | 2.03 | -0.329 (inactive) | 0.498 | 0.452 | 0.249 | -0.112 | 1.76 | -0.0828 | 0.466 | -0.289 (inactive) | 0.639 | 1.12 | 0.37 | 0.325 | 0.791 | 0.388
3 | O=C1OCCC=C[C@H]2OC34C=CCN(CCN5CCOCC5)C(=O)[C@H]3N(CCCCCCO)C(=O)[C@@H]4C12 (stereo not given in full) | 0.358 | 0.807 (inactive) | -1 (inactive) | 0.201 (inactive) | 0.562 | 0.15 (inactive) | -0.294 | -0.627 | -0.017 | -0.251 | 0.813 | -0.5 | -0.35 | 0.418 (inactive) | -0.306 | -0.225 | -0.71 | -0.351 | -0.292 | 0.191
4 | O=C(c1ccccc1)N1Cc2ccccc2[C@@H]2OC(c3ccc(OCCCO)cc3)=N[C@]2(Cc2ccccc2)C1=O | 1.2 | -0.756 (inactive) | 0.833 (inactive) | 4.11 (inactive) | 3.13 | -0.0783 (inactive) | 0.0337 | 1.05 | 1.1 | -0.0187 | 1.35 | 0.114 | 0.431 | -0.0808 (inactive) | 1.24 | 1.33 | 0.444 | 1.03 | 0.0731 | 0.3
5 | COCCOC(=O)N1C(=O)[C@@]2(c3cc(C#Cc4ccc(OC)cc4)ccc31)[C@H](C(=O)N1CCCCCCC1)[C@H]1C(=O)O[C@H](c3ccccc3)[C@H](c3ccccc3)N1[C@@H]2c1ccc(OCCO)cc1 | 1.55 | -0.821 (inactive) | 0.0405 (inactive) | 3.27 (inactive) | 2.29 | 2.36 (inactive) | 1.59 | 2.1 | 1.01 | 0.4 | 1.37 | 2.34 | 1.45 | -0.16 (inactive) | 1.7 | 1.33 | 1.13 | 1.45 | 1.76 | 1.58
6 | COCCOC(=O)N1C(=O)[C@@]2(c3cc(C#CC4=CCCCC4)ccc31)[C@H](C(=O)N1CCc3cc(OC)c(OC)cc3C1)[C@H]1C(=O)O[C@H](c3ccccc3)[C@H](c3ccccc3)N1[C@@H]2c1ccc(OCCO)cc1 | 1.55 | 1.34 (inactive) | 0.713 (inactive) | 3.16 (inactive) | 2.49 | -0.217 (inactive) | -0.119 | 0.916 | 1.09 | -0.0357 | 0.563 | 0.0129 | -0.134 | 0.342 (inactive) | 1.3 | 1.3 | 0.649 | 1.03 | 0.8 | 0.706
7 | O=C1OCCC/C=C\[C@H]2OC34C=CCN(Cn5nnc6ccccc65)C(=O)[C@H]3N(CCO)C(=O)[C@@H]4C12 (stereo not given in full) | -0.614 | 0.744 (inactive) | -0.0999 (inactive) | -0.277 (inactive) | 1.41 | 2.83 (inactive) | 0.478 | -0.708 | -0.571 | -0.0015 | 1.31 | -0.316 | 0.292 | -1.48 (inactive) | -0.468 | -0.963 | -0.898 | -1.41 | -1.14 | -0.171
8 | COc1ccc(C(=O)Nc2ccc(CN3C(=O)[C@@]4(O[C@@H](CCn5cc([C@H](O)c6ccccc6)nn5)[C@H]([Si](C)(C)c5ccc(OC)cc5)[C@H]4C)c4ccccc43)cc2)cc1 | 1.46 | 0.188 (inactive) | -0.807 (inactive) | 1.66 (inactive) | 1.11 | -0.351 (inactive) | -0.136 | 0.323 | 0.378 | -0.134 | 0.834 | -0.0682 | 0.512 | -1.06 (inactive) | -0.0022 | 0.054 | -0.591 | 0.183 | -0.347 | 0.975
9 | C=CCC(OC(C)=O)[C@@H]1[C@@H](N(Cc2ccc(-c3cccc(C(F)(F)F)c3)o2)C(=O)c2ccc(-c3ccccc3)cc2)c2cc(OCCCO)ccc2N1C(=O)c1ccc(-c2ccccc2)cc1 (stereo not given in full) | -0.432 | 0.308 (inactive) | -0.0943 (inactive) | 0.8 (inactive) | 1.03 | -0.801 (inactive) | 0.0869 | -0.29 | -0.147 | -0.15 | -0.285 | 0.31 | 0.543 | 0.196 (inactive) | 0.269 | -0.754 | -0.327 | 0.104 | -0.0545 | 1.32
10 | CCCCCN1CC=CC23O[C@@H]4/C=C\CCCOC(=O)C4[C@H]2C(=O)N(CCCO)[C@@H]3C1=O (stereo not given in full) | 0.83 | -1.03 (inactive) | -0.81 (inactive) | -1.67 (inactive) | 3.58 | 2.35 (inactive) | -0.135 | -0.103 | 0.165 | -0.186 | 0.93 | -0.175 | 0.062 | 0.308 (inactive) | 0.0154 | 1.06 | -0.346 | -0.352 | -0.663 | 1.41

Reference: PubChem BioAssay
